# The list is not random: actives were taken first. Their share in the collection is about 9.4%.
# ELG1 genotoxic – qHTS screen for small molecules that induce genotoxicity in human embryonic kidney (HEK293T) cells expressing luciferase-tagged ELG1. HEK293T ELG1-luciferase reporter, luminescence, 16 h. Potency, µM (top dose mostly 46 µM), without a hit: at the highest dose activity change, positive = activation, usual class: activators. hit rate 1.3% among 330,000. AID 504466, 2011; note: % of control where 0% means no effect; nearly all actives have a fitted effect of over 60% in size
#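 Screening used a luciferase reporter fused to human ELG1 in HEK293T cells. Luminescence was read on a CCD plate imager after 16 hr exposure and 30 min ONE-Glo incubation.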
# SMN2 splice enh – qHTS Assay for Enhancers of SMN2 Splice Variant Expression; AID 1458, 2008; Potency, µM (highest dose often 46.1 µM), without a hit: at the highest dose activity change, positive = activation, actives largely listed as activators; hit rate 2.8% among 210,000; HEK293 SMN2-luciferase splicing reporter, luminescence, 30-36 h; note: % of control where 0% means no effect; nearly all actives have a fitted effect of over 55% in size
#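 HEK293 cells carry an SMN2 […]–luciferase reporter in which exon 7 inclusion puts luciferase in frame. Cells were plated 10-12 h before compound addition, then incubated 30-36 h at 37C. ONE-Glo luminescence was read; sodium butyrate at 4.5 mM final served as control.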
# NPC1 prom act – qHTS Assay for NPC1 Promoter Activators; hit rate 2.4% among 320,000; Huh7 NPC1 promoter luciferase reporter, 24 h; Potency, µM (doses to about 9.22 µM), for the others: at the highest dose activation, usual class: activators; AID 485313, 2010; note: % of control where 0% means no effect; nearly all actives have a fitted effect of over 60% in size
#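 Readout is luciferase luminescence, reflecting NPC1 promoter activation in stably transfected Huh7 cells after 24 h compound exposure at 37 °C in reduced-serum medium with 10% FBS.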
# Rab9 prom act – qHTS Assay for Rab9 Promoter Activators. Huh7 Rab9 promoter-luciferase reporter, luminescence, 24 h. Potency, µM (top dose mostly 9.22 µM), inactives show top-dose activation, negative = inhibition, actives largely listed as activators. hit rate 2.8% among 320,000. AID 485297, 2010; note: % of control where 0% means no effect; nearly all actives have a fitted effect of over 60% in size
#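 Quantitative HTS format; Huh7 Rab9-luciferase reporter cells (1500/well) receive compound 2 h post-plating, incubate 24 h at 37 °C, then get luciferase reagent for 10 min before luminescence reading.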
# FLuc modulator – qHTS profiling assay for firefly luciferase inhibitor/activator using purifed enzyme and Km concentrations of substrates (counterscreen for miR-21 project); Luciferin 4-monooxygenase (Photinus pyralis), P08659; purified FLuc, Km substrates, luminescence inhibition; Potency, µM (top dose mostly 57.5 µM), for the others: at the highest dose activity change, negative = inhibition, most hits filed as inhibitors; hit rate 6.9% among 360,000;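 note: plate controls were vehicle for no effect and reference inhibitor for full effect; nearly all actives have a fitted effect of over 55% in size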
# Target sequence (P08659 whole entry, looked up): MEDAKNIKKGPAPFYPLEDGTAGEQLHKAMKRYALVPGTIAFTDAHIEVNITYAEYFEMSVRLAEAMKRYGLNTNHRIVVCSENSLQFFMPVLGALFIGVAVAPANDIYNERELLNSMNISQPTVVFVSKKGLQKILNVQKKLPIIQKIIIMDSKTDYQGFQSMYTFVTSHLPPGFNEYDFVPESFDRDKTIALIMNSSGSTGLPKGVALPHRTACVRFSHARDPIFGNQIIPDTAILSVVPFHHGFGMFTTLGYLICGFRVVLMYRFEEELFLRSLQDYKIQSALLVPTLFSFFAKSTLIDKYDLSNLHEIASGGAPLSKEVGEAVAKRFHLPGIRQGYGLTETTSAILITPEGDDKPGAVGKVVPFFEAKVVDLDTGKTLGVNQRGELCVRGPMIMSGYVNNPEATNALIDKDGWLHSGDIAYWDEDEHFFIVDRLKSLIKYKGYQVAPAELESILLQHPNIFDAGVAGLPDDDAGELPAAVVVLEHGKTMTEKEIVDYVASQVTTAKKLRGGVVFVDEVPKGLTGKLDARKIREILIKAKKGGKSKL
#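 Biochemical qHTS of compounds, final roughly 60 µM downward over six points, against 10 nM purified firefly luciferase using Km concentrations of substrates (10 uM D-luciferin, 10 uM ATP) in Tris acetate pH 7.5 buffer; luminescence output.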
# ELG1 repair inh – qHTS screen for small molecules that inhibit ELG1-dependent DNA repair in human embryonic kidney (HEK293T) cells expressing luciferase-tagged ELG1; hit rate 2.3% among 330,000; HEK293T ELG1-luciferase reporter, luminescence, 16 h; DNA damage induced by 5-fluorouridine; Potency, µM (titrated, usually from 46.1 µM), for the others: top-dose activity change, negative = inhibition, usual class: inhibitors; note: % is set by controls: 0 for no effect and ±100 for the full control effect; nearly all actives have a fitted effect of over 55% in size
#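 Reporter activity after DNA damage by 5-fluorouridine is monitored. Compound-treated cells incubate 16 hr at 37 °C, then ONE-Glo is added for 30 min before luminescence reading.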
# The depositor's hits bear a star; u = inconclusive; x = no result given; [ ] = remark or other dose. Calls come from the whole dose curve; as a rule, active = well fitted curve in the direction sought with a large enough effect; inconclusive = small, poorly fitted or top-dose-only effect, or another doubt; inactive = no such curve, though single readings can be large; an effect the other way counts as inactive or inconclusive. Potency is the fitted concentration of half-maximal effect.
SMILES,ELG1 genotoxic,SMN2 splice enh,NPC1 prom act,Rab9 prom act,FLuc modulator,ELG1 repair inh
Cc1sc2nc(-c3ccccn3)[nH]c(=O)c2c1-c1ccccc1,u,52%,24%,28%,11µM*,-18%
COc1ccc(NC(=O)C2=Cc3cccc(OC)c3OC2)cc1,u,13µM*,2.8µM*,2.5µM*,5.4µM*,u
Cc1cc(C)n2nc(-c3ccc(Cl)cc3)cc2n1,15µM*,x,4µM*,3.5µM*,3.8µM*,u
C(=N\n1cnnc1)/c1cccc(OCCOc2ccccc2)c1,5%,11µM*,2.8µM*,1.4µM*,u,u
Cn1cccc1C(=O)N1CCC2(CCN(Cc3ccccc3)CC2)CC1,x,-9%,x,x,x,x
CC(=O)N1N=C(c2ccc(C)cc2)CC1c1cn(-c2ccccc2)nc1-c1cccs1 (centres undefined),x,2%,x,x,-4%,x
COc1ccc(Cc2[nH]n3c(=O)cc(C)nc3c2-c2ccccc2)cc1,-11%,-79%,1%,-10%,-5%,u
O=C(O)c1ccc(-c2nc(-c3ccc(Cl)cc3Cl)cs2)cc1,u,11µM*,1.6µM*,1.4µM*,8.5µM*,u
Cc1cccc(C(=O)NC(=S)NNC(=O)c2ccccc2Cl)c1,2%,-53%,0%,2%,3%,0%
O=C1C2CC=CCC2C(=O)N1Cc1nnc(-c2ccc(Cl)cc2)o1 (centres undefined),u,24%,12%,u,19µM*,u
CC(C)(C)NC(=O)CSc1nnc(NC(=O)c2ccccc2Cl)s1,7%,15%,10%,11%,17µM*,u
Cc1ccc(N2CC(C(=O)N3CCOCC3)CC2=O)cc1Cl (centres undefined),-1%,x,0%,5%,-1%,22%
COc1ccc(C(=O)O/N=C(\N)c2ccc(OC)c(OC)c2)cc1,u,x,26%,u,7.6µM*,u
COc1ccc(C2C(=O)N(C3CCC(C)CC3)CC(=O)N2CCC2=CCCCC2)cc1OC (centres undefined),x,x,x,x,3%,x
COc1ccc(OC)c(Nc2nc(-c3sc(N)nc3C)cs2)c1,3%,-16%,-1%,-4%,-2%,12µM*
COc1cccc(-c2nc(SCC(=O)Nc3ccc4c(c3)OCCO4)c(-c3ccccc3)[nH]2)c1,x,-20%,x,x,5.4µM*,x
Cc1nnc2sc(-c3ccc(N(C)C)cc3)nn2c1=O,16µM*,x,3.2µM*,u,7.6µM*,u
COc1ccc2nc(NS(=O)(=O)c3ccc(NC(C)=O)cc3)sc2c1,2%,2%,0%,21%,2%,11%
COc1ccc2oc(=O)c(-c3cn4ccc(C)cc4n3)cc2c1,21µM*,-10%,u,3.2µM*,u,u
CC(C)n1ncc2c(C(=O)N3CCN(c4ccccc4)CC3)cc(-c3ccccc3)nc21,-3%,x,-8%,1%,-1%,u
COc1ccc(-n2ncc3c(NC(C)(C)CO)ncnc32)cc1,x,x,x,x,4.8µM*,x
CC(=O)NC(=S)Nc1ccc(NC(=O)c2cccs2)cc1,14%,u,u,u,u,16%
CC(=O)OCCCN1C(=O)c2cccc3cc(Br)cc(c23)C1=O,2%,x,-4%,-1%,4%,-3%
CCC(=O)N1CCN(c2ccc(NC(=O)c3ccc([N+](=O)[O-])o3)cc2)CC1,1%,8%,-6%,4%,0%,-16%
CCN(CC)c1ccc(NC(=O)c2ccccc2OCC(=O)OC)cc1,-1%,12%,17%,19%,21µM*,11%
SMILES,ELG1 genotoxic,SMN2 splice enh,NPC1 prom act,Rab9 prom act,FLuc modulator,ELG1 repair inh
Oc1cc2ccccc2cc1-c1n[nH]c(=S)o1,8%,6%,2%,14%,u,u
COc1cc(OC)cc(C(=O)N[C@H](C(=O)OCC(=O)N2CCc3ccccc32)C(C)C)c1,4%,-4%,-2%,-6%,15µM*,-17%
C/C(=N\OC(=O)c1ccc(Cl)c(Cl)c1)c1sc(C)nc1C,1%,-10%,-1%,-2%,5.4µM*,1%
CC1CC1C(=O)Nc1nc(-c2ccccc2)cs1 (centres undefined),u,-7%,21%,u,24µM*,u
CC1Cc2ccccc2N1C(=O)CN1CCC(n2nnc3cc(C(F)(F)F)ccc32)CC1 (centres undefined),-24%,-102%,0%,12%,6%,21µM*
O=C(NCCO)Nc1ccc2nc(-c3ccco3)c(-c3ccco3)nc2c1,0%,3%,-5%,-11%,24µM*,5%
Cc1ccc(NC(=O)c2ccc(COc3ccccc3)o2)nc1,u,x,18%,15%,u,u
CCCC12CN3CC(C)(CN(C1)C3c1ccc(CC)cc1)C2=O (centres undefined),x,-3%,x,x,-3%,x
O=C(Nc1cccnc1)c1cc(-c2ccc(Cl)c(Cl)c2)on1,23%,x,-3%,-2%,u,25%
CCc1ccc(CNC(=O)CN2C(=O)CCn3nc(-c4cn(C)c5ccccc45)cc32)cc1,x,x,x,x,-13%,x
Cc1ccc(Nc2nc(C)nc(N)c2S(=O)(=O)c2ccccc2)cc1,x,8%,x,x,3%,x
COc1ccccc1C(=O)Nc1cccc(C(=O)OCc2cc(=O)n3ccsc3n2)c1,x,x,x,x,-2%,x
Cc1ccc(N2CS(=O)(=O)/C(=C/N(C)C)C2=O)cc1,u,13µM*,2µM*,1.3µM*,12µM*,u
O=C(Cc1ccc2cccnc2c1)c1ccc(O)cc1O,u,-3%,27%,u,21µM*,u
Cc1ccc(S(=O)(=O)Nc2ccccc2C(=O)c2ccc(C)c(C)c2)cc1,x,-1%[9.22 µM],x,x,x,x
CCCC(O)c1nc2ccccc2n1CCCOc1ccc(Cl)cc1 (centres undefined),x,x,x,x,0%,x
Cc1ccc2c(Sc3ccc(Cl)cc3)c(C(=O)N3CCC(C)CC3)[nH]c2c1,x,x,x,x,-1%,x
COc1ccccc1NC(=O)C1=C(C)Nc2nc(SCc3ccc(Cl)cc3)nn2C1c1ccccc1Cl (centres undefined),x,9%,x,x,6%,x
CS/C(N)=N/N=C/c1ccc2c(c1)OCO2,u,x,u,2.8µM*,8.5µM*,u
COc1ccc(/C=N/OCC(=O)N=Nc2c(O)[nH]c3ccc(Br)cc23)cc1OC,0%,8%,-3%,-1%,-10%,13µM*

# High-throughput results as filed in PubChem.
